Consider seven molecules from PubChem BioAssay (NCI).

Molecules are shown by their SMILES. About 83,000 compounds went through this panel and 20% of them were active in at least one assay; those are over-represented in the sample as a whole.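 In brief: 96-well plates, 48 h treatment, single concentration, percent growth endpoint.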 Unmarked numbers belong to inactive results. Active and inactive are the calls of the source. How the source made its calls: active means growth percent below 10; inactive means the rest.

Some test systems named below: HOP-92 NSCLC; 786-0 renal; MALME-3M melanoma; RXF 393 renal; EKVX NSCLC; SN12C renal; TK-10 renal; A498 renal; CCRF-CEM leukemia; RPMI-8226 leukemia; OVCAR-8 ovarian; OVCAR-5 ovarian; OVCAR-4 ovarian; SK-OV-3 ovarian; IGROV1 ovarian; NCI/ADR-RES ovarian; T-47D breast; MDA-MB-435 melanoma; MCF7 breast; HCT-116 colon.
What all share (test): NCI-60 one-dose screen, 48 h (100 = growth as untreated, 0 = no growth, -100 = all killed)
Common to all, as to conditions: 10 µM

Consider `CC[C@]12C=CCN3CC[C@@]4(c5ccc(OC)cc5N(C)[C@H]4[C@@](O)(C(=O)OC)[C@@H]1OC(=O)CCCC[P+](c1ccc(C)cc1)(c1ccc(C)cc1)c1ccc(C)cc1)[C@@H]32`, for which the growth in the test on HOP-92 NSCLC was -77.9% (active); in the test on 786-0 renal, -91% (active); in the test with MALME-3M melanoma it was -96% (active); in the test with RXF 393 renal, -87.6% (active); in the test with EKVX NSCLC, -93.8% (active); in the test with SN12C renal it was -88.5% (active). Further, the growth in the test with TK-10 renal is -91.3% (active); in the test on A498 renal, -90.9% (active); with CCRF-CEM leukemia, -72.4% (active); in the test with RPMI-8226 leukemia it was -46% (active); in the test on OVCAR-8 ovarian, -86.6% (active); in the test with OVCAR-5 ovarian, -96% (active). Also, the growth with OVCAR-4 ovarian was -68.9% (active); in the test on SK-OV-3 ovarian, -82.3% (active); in the test on IGROV1 ovarian it was -91.8% (active); in the test on NCI/ADR-RES ovarian, 71.8%; in the test with T-47D breast, -64.5% (active); in the test on MDA-MB-435 melanoma it was -86.8% (active). Further, the growth in the test with MCF7 breast was -81.2% (active); with HCT-116 colon, -93.5% (active).
For `CC[C@]12C=CCN3CC[C@@]4(c5ccc(OC)cc5N(C)[C@H]4[C@@](O)(C(=O)OC)[C@@H]1OC(=O)CCC[P+](c1ccc(F)cc1)(c1ccc(F)cc1)c1ccc(F)cc1)[C@@H]32`, the growth in the test on HOP-92 NSCLC was -6.2% (active); in the test on 786-0 renal, 80.9%; in the test on MALME-3M melanoma it was -32.6% (active); in the test with RXF 393 renal it was -10.4% (active); with EKVX NSCLC, 58.1%; with SN12C renal it was 16.6%. In addition, the growth is 63.9% in the test with TK-10 renal; 101% in the test on A498 renal; 20% in the test with CCRF-CEM leukemia; 24.4% in the test on RPMI-8226 leukemia; 28% in the test with OVCAR-8 ovarian; 67% with OVCAR-5 ovarian. In addition, the growth with OVCAR-4 ovarian is 48.6%; in the test with SK-OV-3 ovarian, 54.7%; with IGROV1 ovarian it was -15% (active); in the test with NCI/ADR-RES ovarian it was 104%; in the test with T-47D breast it was 10.4%; with MDA-MB-435 melanoma, 6.69% (active). Further, the figures for the growth in the test with MCF7 breast and with HCT-116 colon were 7.7% (active) and 32.2%, respectively.
Regarding `CC[C@]12C=CCN3CC[C@@]4(c5ccc(OC)cc5N(C)[C@H]4[C@@](O)(C(=O)OC)[C@@H]1OC(=O)CCC[P+](C1CCCCC1)(C1CCCCC1)C1CCCCC1)[C@@H]32`, the growth in the test on HOP-92 NSCLC is -43.8% (active); in the test on 786-0 renal it was -16.3% (active); with MALME-3M melanoma, -96.1% (active); in the test with RXF 393 renal, -70.3% (active); in the test with EKVX NSCLC it was 15.4%; in the test on SN12C renal, -40.5% (active). For the same molecule, the growth in the test on TK-10 renal is -48.6% (active); in the test with A498 renal it was 21.8%; in the test on CCRF-CEM leukemia it was -40.9% (active); with RPMI-8226 leukemia it was -43.4% (active); in the test on OVCAR-8 ovarian it was 1.19% (active); in the test with OVCAR-5 ovarian, 11%. Further, the growth was 17.7% in the test on OVCAR-4 ovarian; -7.72% (active) in the test on SK-OV-3 ovarian; -85.9% (active) with IGROV1 ovarian; 100% in the test on NCI/ADR-RES ovarian; -1.81% (active) in the test with T-47D breast; -80.1% (active) in the test with MDA-MB-435 melanoma. In addition, the figures for the growth in the test with MCF7 breast and with HCT-116 colon were -72.2% (active) and 0.156% (active), respectively.
For `CC1=C(CCC=NNC(N)=O)C2=C(C)C3(CC3)[C@@](C)(O)C(=O)C2=C1`, the growth in the test on HOP-92 NSCLC is -11.3% (active); in the test on 786-0 renal it was -3.6% (active); in the test with MALME-3M melanoma, -93.4% (active); in the test on RXF 393 renal, -80.8% (active); in the test with EKVX NSCLC, -25.1% (active); in the test with SN12C renal, -61.3% (active). In addition, the growth in the test with TK-10 renal was -10.5% (active); in the test with A498 renal it was -67.2% (active); in the test on CCRF-CEM leukemia it was 10.4%; in the test with RPMI-8226 leukemia, 1.7% (active); in the test on OVCAR-8 ovarian, -58.7% (active); in the test on OVCAR-5 ovarian, -35.8% (active). Moreover, the growth with OVCAR-4 ovarian was -38.1% (active); in the test with SK-OV-3 ovarian, -72.1% (active); in the test on IGROV1 ovarian, -34% (active); in the test on NCI/ADR-RES ovarian it was -39.3% (active); in the test on T-47D breast, -38.1% (active); with MDA-MB-435 melanoma it was -96.3% (active). Besides, the growth in the test with MCF7 breast was -74.8% (active); with HCT-116 colon, 1.04% (active).
On to `CC1=C2C(=C[C@@](C)(COP(=O)(Oc3ccccc3)Oc3ccccc3)[C@@H]2O)C(=O)[C@@](C)(O)C12CC2`, for which the growth was -44.8% (active) with HOP-92 NSCLC; -16.1% (active) in the test on 786-0 renal; -96.7% (active) in the test with MALME-3M melanoma; -95.6% (active) in the test with RXF 393 renal; -52.5% (active) with EKVX NSCLC; -76.3% (active) in the test on SN12C renal. Besides, the growth with TK-10 renal was -22.2% (active); with A498 renal it was -39.4% (active); with CCRF-CEM leukemia, 12.5%; in the test on RPMI-8226 leukemia it was 9.34% (active); with OVCAR-8 ovarian, -68.5% (active); in the test on OVCAR-5 ovarian, -64.5% (active). Further, the growth in the test on OVCAR-4 ovarian is -72.9% (active); in the test with SK-OV-3 ovarian, -79.5% (active); in the test with IGROV1 ovarian it was -75.8% (active); in the test with NCI/ADR-RES ovarian, -75.5% (active); with T-47D breast, -47.8% (active); in the test with MDA-MB-435 melanoma it was -77.1% (active). In addition, the growth in the test on MCF7 breast is 4.25% (active); in the test with HCT-116 colon, 0.872% (active).
On to `CC1=C(C=O)C2=C(C)C3(CC3)[C@@](C)(O)C(=O)C2=C1`, for which the growth with HOP-92 NSCLC is 18.5%; in the test on 786-0 renal it was -38.7% (active); in the test with MALME-3M melanoma it was 1.71% (active); in the test on RXF 393 renal, -68.8% (active); in the test with EKVX NSCLC it was 68%; in the test on SN12C renal it was 44.2%. The growth is 53.6% in the test on TK-10 renal; -30.3% (active) in the test with A498 renal; 18% in the test on CCRF-CEM leukemia; 17.1% with RPMI-8226 leukemia; -25.3% (active) in the test on OVCAR-8 ovarian; 36.7% in the test with OVCAR-5 ovarian. In addition, the growth with OVCAR-4 ovarian was 44.5%; with SK-OV-3 ovarian it was -3.31% (active); in the test with IGROV1 ovarian it was 53.6%; in the test with NCI/ADR-RES ovarian it was 16%; in the test on T-47D breast, 13.5%; in the test on MDA-MB-435 melanoma it was -35.2% (active). Further, the growth is 14% in the test with MCF7 breast and -34.7% (active) in the test on HCT-116 colon.
As to `O=C(/C=C/c1ccc(F)cc1)c1nc2ccccc2n1Cc1ccc(F)cc1`, the growth in the test with HOP-92 NSCLC is 22.9%; in the test with 786-0 renal it was -31.5% (active); with MALME-3M melanoma it was -23.8% (active); in the test with RXF 393 renal it was -67.6% (active); in the test with EKVX NSCLC it was 13.6%; with SN12C renal it was 21.9%. Also, the growth is 12.2% in the test with TK-10 renal; 112% with A498 renal; 7.89% (active) in the test on CCRF-CEM leukemia; -27.1% (active) in the test on RPMI-8226 leukemia; 2.66% (active) with OVCAR-8 ovarian; -7.92% (active) in the test with OVCAR-5 ovarian. Besides, the growth in the test on OVCAR-4 ovarian was 56.8%; in the test on SK-OV-3 ovarian, 70.4%; in the test on IGROV1 ovarian it was 14.9%; in the test with NCI/ADR-RES ovarian it was -42.5% (active); in the test on T-47D breast, 16.6%; in the test with MDA-MB-435 melanoma, -37.9% (active). For the same molecule, the growth is 7.32% (active) with MCF7 breast and -56.9% (active) in the test with HCT-116 colon.
